From PMC5700166

Tests used:
Assay in all cases: protein-binding microarray (PBM); PBM: ~300 nM protein, 6 mM HEPES pH 7.8, 80 mM KCl, 0.5 mM EDTA, 0.5 mM EGTA, 6% glycerol, 35 ng/ul poly-dIdC, 1% milk, 1 h, room temperature; Ap Aiptasia and Nv Nematostella (sea anemones) / Co Capsaspora / Aq Amphimedon (sponge) / Dm Drosophila / Hu human; RHD is the Rel homology domain; high values mean tight binding
Details in all cases: dsDNA, one strand shown
[1] = biological target: T1, GST-Nv-NF-kB (Cys allele) (Nematostella vectensis, UniProt E5G601 2-411)
T1 sequence: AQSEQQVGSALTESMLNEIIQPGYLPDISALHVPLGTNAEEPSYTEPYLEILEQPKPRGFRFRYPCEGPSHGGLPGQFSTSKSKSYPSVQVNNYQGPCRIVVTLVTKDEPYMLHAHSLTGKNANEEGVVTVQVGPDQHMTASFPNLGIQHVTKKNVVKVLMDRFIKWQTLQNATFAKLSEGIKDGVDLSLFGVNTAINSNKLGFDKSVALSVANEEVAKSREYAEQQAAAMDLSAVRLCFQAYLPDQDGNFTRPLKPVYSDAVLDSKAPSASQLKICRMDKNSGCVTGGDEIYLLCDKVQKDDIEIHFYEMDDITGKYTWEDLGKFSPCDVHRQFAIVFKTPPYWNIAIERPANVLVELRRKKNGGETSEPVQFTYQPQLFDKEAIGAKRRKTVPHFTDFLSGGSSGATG

[2] = biological target: T2, GST-Dm-Relish (Drosophila melanogaster, UniProt Q94527 99-473)
T2 sequence: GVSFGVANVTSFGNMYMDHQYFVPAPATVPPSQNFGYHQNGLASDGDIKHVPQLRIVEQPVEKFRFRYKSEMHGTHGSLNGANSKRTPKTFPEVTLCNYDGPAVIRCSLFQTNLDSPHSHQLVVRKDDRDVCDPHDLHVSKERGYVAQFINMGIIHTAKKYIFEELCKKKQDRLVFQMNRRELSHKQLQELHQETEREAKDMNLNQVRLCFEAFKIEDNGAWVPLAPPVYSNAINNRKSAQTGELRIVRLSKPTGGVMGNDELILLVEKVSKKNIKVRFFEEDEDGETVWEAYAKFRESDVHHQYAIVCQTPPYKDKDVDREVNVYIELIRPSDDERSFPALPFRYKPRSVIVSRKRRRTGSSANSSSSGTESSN

[3] = biological target: T3, GST-Aq-NF-kB (Amphimedon queenslandica, UniProt A9Y5G7 2-389)
T3 sequence: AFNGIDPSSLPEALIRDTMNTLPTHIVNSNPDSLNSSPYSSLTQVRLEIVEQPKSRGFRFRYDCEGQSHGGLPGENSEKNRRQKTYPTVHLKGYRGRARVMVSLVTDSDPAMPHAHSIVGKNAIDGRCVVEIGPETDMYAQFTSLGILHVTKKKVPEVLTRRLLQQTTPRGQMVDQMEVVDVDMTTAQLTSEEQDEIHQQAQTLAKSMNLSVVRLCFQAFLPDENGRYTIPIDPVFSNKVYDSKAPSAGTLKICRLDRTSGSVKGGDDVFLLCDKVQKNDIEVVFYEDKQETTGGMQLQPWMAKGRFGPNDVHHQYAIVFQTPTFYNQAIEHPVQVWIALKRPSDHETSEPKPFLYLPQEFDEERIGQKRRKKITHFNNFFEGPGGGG

[4] = biological target: T4, GST-Co-NF-kB (Capsaspora owczarzaki, UniProt F1ARL5 200-546)
T4 sequence: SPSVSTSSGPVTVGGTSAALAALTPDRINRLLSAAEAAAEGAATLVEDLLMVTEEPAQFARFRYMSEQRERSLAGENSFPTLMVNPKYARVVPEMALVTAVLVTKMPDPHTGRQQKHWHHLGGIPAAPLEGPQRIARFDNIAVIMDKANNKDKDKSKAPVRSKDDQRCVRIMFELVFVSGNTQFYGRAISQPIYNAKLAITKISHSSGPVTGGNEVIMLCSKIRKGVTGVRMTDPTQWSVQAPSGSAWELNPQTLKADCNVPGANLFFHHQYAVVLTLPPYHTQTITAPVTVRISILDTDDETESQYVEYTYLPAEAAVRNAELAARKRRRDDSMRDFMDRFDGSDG

Sequence	binding signal [1] [z-score]	binding signal [2] [z-score]	binding signal [3] [z-score]	binding signal [4] [z-score]
CCGATTAACATCAGGAAATTTCCTGATGTTAATCGGGTCTTGATTCGCTTGACGCTGCTG	1.72	1.75	3.27	–
CCGATTAACATCAAATTGGGAAATGATGTTAATCGGGTCTTGATTCGCTTGACGCTGCTG	2.55	–	1.16	1.89
CCGATTAACATCAGGAATGTACCTGATGTTAATCGGGTCTTGATTCGCTTGACGCTGCTG	1.98	4.93	3.14	–
CCGATTAACATCAAAATATTCCGTGATGTTAATCGGGTCTTGATTCGCTTGACGCTGCTG	–	–	1.1	1.07
CCGATTAACATCAGGAATCTACCTGATGTTAATCGGGTCTTGATTCGCTTGACGCTGCTG	1.61	2.24	3.42	–
CCGATTAACATCAGGAATATACCTGATGTTAATCGGGTCTTGATTCGCTTGACGCTGCTG	1.47	1.86	1.69	–
CCGATTAACATCACATTGGGAAATGATGTTAATCGGGTCTTGATTCGCTTGACGCTGCTG	2.26	1.18	1.18	2.31
CCGATTAACATCAAGGAAAAACCTGATGTTAATCGGGTCTTGATTCGCTTGACGCTGCTG	1.07	2.61	3.09	–
CCGATTAACATCAGGGTTAGTTGTGATGTTAATCGGGTCTTGATTCGCTTGACGCTGCTG	–	–	1.57	1.11
CCGATTAACATCAAGGACTTTCCTGATGTTAATCGGGTCTTGATTCGCTTGACGCTGCTG	1.03	3.11	4.6	–
CCGATTAACATCAGGTCTTTCCATGATGTTAATCGGGTCTTGATTCGCTTGACGCTGCTG	–	1.02	1.55	–
CCGATTAACATCACGTGGTTTCCTGATGTTAATCGGGTCTTGATTCGCTTGACGCTGCTG	–	3.67	1.63	–
CCGATTAACATCAGGATTTTTTATGATGTTAATCGGGTCTTGATTCGCTTGACGCTGCTG	–	2.63	1.59	–
CCGATTAACATCAGGAAAATTTATGATGTTAATCGGGTCTTGATTCGCTTGACGCTGCTG	–	1.44	1.26	–
CCGATTAACATCAAAAATTCCACTGATGTTAATCGGGTCTTGATTCGCTTGACGCTGCTG	–	2.3	1.44	–
CCGATTAACATCAAAATTTCCACTGATGTTAATCGGGTCTTGATTCGCTTGACGCTGCTG	–	1.61	1.15	–
CCGATTAACATCAAGGAAAGTCCTGATGTTAATCGGGTCTTGATTCGCTTGACGCTGCTG	–	3.16	4.65	–
CCGATTAACATCAAAAAAAATCCTGATGTTAATCGGGTCTTGATTCGCTTGACGCTGCTG	–	3.09	2.68	–

Sequence	binding signal [1] [z-score]	binding signal [2] [z-score]	binding signal [3] [z-score]	binding signal [4] [z-score]
CCGATTAACATCAAAAAAATTTCTGATGTTAATCGGGTCTTGATTCGCTTGACGCTGCTG	–	1.41	1.23	–
CCGATTAACATCAACGGAATTCCTGATGTTAATCGGGTCTTGATTCGCTTGACGCTGCTG	–	2.11	1.66	–
CCGATTAACATCAGGAATTTTACTGATGTTAATCGGGTCTTGATTCGCTTGACGCTGCTG	–	1.49	1.14	–
CCGATTAACATCAATGGGTTTCCTGATGTTAATCGGGTCTTGATTCGCTTGACGCTGCTG	–	2.98	1.07	–
CCGATTAACATCAGGTTTTTCCATGATGTTAATCGGGTCTTGATTCGCTTGACGCTGCTG	–	2.68	2.64	–
CCGATTAACATCACGGAAAGTACTGATGTTAATCGGGTCTTGATTCGCTTGACGCTGCTG	–	4.11	2.92	–
CCGATTAACATCAAAAATTTTCCTGATGTTAATCGGGTCTTGATTCGCTTGACGCTGCTG	–	2.62	1.81	1.7
CCGATTAACATCAGGAATTTCTATGATGTTAATCGGGTCTTGATTCGCTTGACGCTGCTG	–	1.28	1.23	–
CCGATTAACATCACGGAATTCCATGATGTTAATCGGGTCTTGATTCGCTTGACGCTGCTG	–	1.4	1.3	–
CCGATTAACATCAAAAATTCCGCTGATGTTAATCGGGTCTTGATTCGCTTGACGCTGCTG	–	1.22	1.89	–
CCGATTAACATCAAAAAAAGTACTGATGTTAATCGGGTCTTGATTCGCTTGACGCTGCTG	–	7.01	1.54	–
CCGATTAACATCACAGGAATTCCTGATGTTAATCGGGTCTTGATTCGCTTGACGCTGCTG	–	3.05	2.17	–
CCGATTAACATCAAGGATTTTCCTGATGTTAATCGGGTCTTGATTCGCTTGACGCTGCTG	–	1.44	3.08	–
CCGATTAACATCACGGAAACCACTGATGTTAATCGGGTCTTGATTCGCTTGACGCTGCTG	–	3.59	1.46	–
CCGATTAACATCAGAGGATTTCCTGATGTTAATCGGGTCTTGATTCGCTTGACGCTGCTG	–	1.74	1.55	–
CCGATTAACATCAGGTATTTCCATGATGTTAATCGGGTCTTGATTCGCTTGACGCTGCTG	–	2.79	3.5	–
CCGATTAACATCAATGGAATTCCTGATGTTAATCGGGTCTTGATTCGCTTGACGCTGCTG	–	3.2	1.5	–
CCGATTAACATCACGGAAATTTCTGATGTTAATCGGGTCTTGATTCGCTTGACGCTGCTG	–	1.36	2.5	1.12
